Here are results for 27 molecules from PubChem BioAssay.

Experiment [1] concerns the target Nuclear receptor coactivator 3 (Homo sapiens) (UniProt Q9Y6Q9). In words: NCOA3 GAL4-fusion reporter inhibition – cell-based, luminescence, quadruplicate, confirmation (AID 588792).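 Also: 0% = DMSO treated cells and 100% = gossypol at 36 µM.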 To be noted: HEK293 GAL4-SRC3 luciferase reporter, at 3.6 µM, hits give high values. (A reporter such as luciferase makes a cellular process visible.)
Experiment [2] relates to transactivating tegument protein VP16 (Human herpesvirus 1), Gal4-VP16 luciferase reporter. Put plainly: repression of VP16-driven luciferase reporter – cell-based, luminescence, high throughput, counter-screen for SRC3 inhibitor project (AID 588794; in the data active = inhibition above about 30%). The following applies: mammalian cells, at 3.6 µM, hits give high values.
Experiment [3] has as its system transactivating tegument protein VP16 (Human herpesvirus 1). In words: compounds suppressing VP16-driven luciferase signal – cell-based, luminescence, single concentration, counter-screen for SRC2 inhibitor project (AID 652007; in the data active = inhibition above about 36%). To be noted: cell-based VP16 transactivation luciferase reporter, at 8.9 µM, hits give high values. (In general: Counterscreens check selectivity or assay interference.)

Experiment [4] deals with Nuclear receptor coactivator 2 (Homo sapiens) (UniProt Q15596). Put plainly: inhibition of GAL4-SRC2 driven luciferase expression – cell-based, luminescence, HEK293, triplicate, confirmation (AID 652008;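 active = mean inhibition above 46.5%, the solvent-only control mean plus 3 SD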;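 also: 0% = DMSO-treated cells and 100% = Gossypol at 36 µM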). To be noted: HEK293 GAL4-SRC2 luciferase reporter, at 8.9 µM, hits give high values.
Nuclear receptor coactivator 2 (Homo sapiens), sequence (Q15596 whole entry, looked up, the tested form may be a part): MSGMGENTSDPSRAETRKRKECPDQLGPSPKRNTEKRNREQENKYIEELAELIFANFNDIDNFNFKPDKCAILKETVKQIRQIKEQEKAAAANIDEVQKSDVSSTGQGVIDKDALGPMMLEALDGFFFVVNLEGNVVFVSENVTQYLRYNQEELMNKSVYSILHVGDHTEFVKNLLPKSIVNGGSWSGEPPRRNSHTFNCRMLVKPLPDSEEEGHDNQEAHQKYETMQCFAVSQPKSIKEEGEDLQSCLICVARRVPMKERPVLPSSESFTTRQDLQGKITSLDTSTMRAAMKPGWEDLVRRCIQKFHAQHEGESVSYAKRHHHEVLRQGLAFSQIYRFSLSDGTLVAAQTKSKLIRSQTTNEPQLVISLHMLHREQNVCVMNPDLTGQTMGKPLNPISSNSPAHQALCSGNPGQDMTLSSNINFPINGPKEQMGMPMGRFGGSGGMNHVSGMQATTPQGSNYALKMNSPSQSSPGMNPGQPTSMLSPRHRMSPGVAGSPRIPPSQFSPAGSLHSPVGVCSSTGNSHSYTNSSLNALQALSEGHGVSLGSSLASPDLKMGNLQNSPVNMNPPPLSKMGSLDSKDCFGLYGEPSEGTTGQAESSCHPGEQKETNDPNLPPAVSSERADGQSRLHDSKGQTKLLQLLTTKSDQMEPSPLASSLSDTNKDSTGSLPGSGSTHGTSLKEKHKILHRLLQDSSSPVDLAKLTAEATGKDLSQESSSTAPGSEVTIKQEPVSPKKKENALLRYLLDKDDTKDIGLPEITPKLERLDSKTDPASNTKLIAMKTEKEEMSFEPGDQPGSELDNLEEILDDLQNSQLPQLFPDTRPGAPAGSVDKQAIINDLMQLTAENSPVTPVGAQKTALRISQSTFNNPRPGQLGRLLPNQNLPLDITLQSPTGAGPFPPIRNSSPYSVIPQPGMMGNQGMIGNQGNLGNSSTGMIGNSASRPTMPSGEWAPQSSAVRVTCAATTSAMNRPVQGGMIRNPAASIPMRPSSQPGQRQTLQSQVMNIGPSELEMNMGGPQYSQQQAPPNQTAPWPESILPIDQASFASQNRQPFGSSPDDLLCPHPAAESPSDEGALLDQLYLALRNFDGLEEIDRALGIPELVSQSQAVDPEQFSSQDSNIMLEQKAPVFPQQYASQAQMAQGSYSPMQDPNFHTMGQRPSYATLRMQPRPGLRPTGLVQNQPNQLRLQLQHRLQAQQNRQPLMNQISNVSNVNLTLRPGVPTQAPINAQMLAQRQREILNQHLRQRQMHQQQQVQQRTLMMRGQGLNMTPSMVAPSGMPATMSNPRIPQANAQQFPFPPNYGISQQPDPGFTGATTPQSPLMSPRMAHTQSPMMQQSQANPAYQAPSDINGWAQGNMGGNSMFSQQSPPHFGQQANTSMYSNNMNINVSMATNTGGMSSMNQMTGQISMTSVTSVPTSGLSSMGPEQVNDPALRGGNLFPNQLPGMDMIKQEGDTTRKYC
Experiment [5] has as its target Nuclear receptor coactivator 1 (Homo sapiens) (UniProt Q15788). In words: NCOA1 GAL4-fusion reporter inhibition – cell-based, luminescence, quadruplicate, confirmation (AID 588820;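 active = mean inhibition above 46.68%, the untreated control wells mean plus 3 SD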;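 also: 0% = DMSO wells and 100% = gossypol 36 µM treated wells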). To be noted: HEK293 GAL4-SRC1 luciferase reporter, at 3.6 µM, hits give high values.
A short description of experiment [6]: repression of VP16-driven luciferase reporter – cell-based, luminescence, high throughput, counter-screen for SRC1 inhibitor project (AID 588824; in the data active = inhibition above about 25%). The following applies: cell-based VP16 transactivation luciferase luminescence; at 3.6 µM; hits give high values.
Experiment [7] concerns the target Galanin receptor type 2 (Homo sapiens) (UniProt O43603). Put plainly: blockers of human galanin receptor 2 – cell-based, confirmation (AID 866; in the data active = inhibition above about 27%;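 also: cells stimulated with galanin at about its EC80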). The following applies: GALR2-expressing cells, antagonist mode, at 4 µM, hits give high values.
Experiment [8] is described as follows: nonspecific BLA reporter inhibition – CHO NFAT-bla cells, FRET readout, counter-screen for GALR2 antagonist project, confirmation (AID 867;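 active = inhibition above the mean inhibition across tested compounds plus 3 SD, cut at about 27% in these data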;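 also: 0% = 500 nM thapsigargin stimulated wells and 100% = unstimulated BSA only wells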). To be noted: beta-lactamase FRET, thapsigargin-stimulated, at 4.2 µM, hits give high values.
The nature of experiment [9]: VP16-driven transactivation reporter suppression – cell-based, luminescence, HEK293, counter-screen for COUP-TFII antagonist project (AID 687007; in the data active = inhibition above about 13%). To be noted: HEK293 Gal4-VP16 luciferase reporter, at 8.5 µM, hits give high values.
Experiment [10] addresses COUP transcription factor 2 (Homo sapiens) (UniProt P24468). In words: retest of COUP-TFII reporter suppressors – cell-based, luciferase reporter, HEK293, triplicate, confirmation (AID 687008;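 active = mean inhibition over three repeats above a set limit taken from the earlier primary screen, cut at about 38% in these data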;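 also: 100% = cells given the luciferase reporter alone without the COUP-TF2 vector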). To be noted: HEK293 NGFI-A luciferase reporter, luminescence; at 8.5 µM; hits give high values.

Unmarked numbers belong to inactive results. This is one part of the list. The source made the active and inactive calls.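 The calls were made as follows, unless noted: active = mean inhibition over 43.08%, the solvent-only control mean plus 3 SD; inactive = the rest.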

Nuclear receptor coactivator 1 (Homo sapiens), sequence (Q15788 whole entry, looked up, the tested form may be a part): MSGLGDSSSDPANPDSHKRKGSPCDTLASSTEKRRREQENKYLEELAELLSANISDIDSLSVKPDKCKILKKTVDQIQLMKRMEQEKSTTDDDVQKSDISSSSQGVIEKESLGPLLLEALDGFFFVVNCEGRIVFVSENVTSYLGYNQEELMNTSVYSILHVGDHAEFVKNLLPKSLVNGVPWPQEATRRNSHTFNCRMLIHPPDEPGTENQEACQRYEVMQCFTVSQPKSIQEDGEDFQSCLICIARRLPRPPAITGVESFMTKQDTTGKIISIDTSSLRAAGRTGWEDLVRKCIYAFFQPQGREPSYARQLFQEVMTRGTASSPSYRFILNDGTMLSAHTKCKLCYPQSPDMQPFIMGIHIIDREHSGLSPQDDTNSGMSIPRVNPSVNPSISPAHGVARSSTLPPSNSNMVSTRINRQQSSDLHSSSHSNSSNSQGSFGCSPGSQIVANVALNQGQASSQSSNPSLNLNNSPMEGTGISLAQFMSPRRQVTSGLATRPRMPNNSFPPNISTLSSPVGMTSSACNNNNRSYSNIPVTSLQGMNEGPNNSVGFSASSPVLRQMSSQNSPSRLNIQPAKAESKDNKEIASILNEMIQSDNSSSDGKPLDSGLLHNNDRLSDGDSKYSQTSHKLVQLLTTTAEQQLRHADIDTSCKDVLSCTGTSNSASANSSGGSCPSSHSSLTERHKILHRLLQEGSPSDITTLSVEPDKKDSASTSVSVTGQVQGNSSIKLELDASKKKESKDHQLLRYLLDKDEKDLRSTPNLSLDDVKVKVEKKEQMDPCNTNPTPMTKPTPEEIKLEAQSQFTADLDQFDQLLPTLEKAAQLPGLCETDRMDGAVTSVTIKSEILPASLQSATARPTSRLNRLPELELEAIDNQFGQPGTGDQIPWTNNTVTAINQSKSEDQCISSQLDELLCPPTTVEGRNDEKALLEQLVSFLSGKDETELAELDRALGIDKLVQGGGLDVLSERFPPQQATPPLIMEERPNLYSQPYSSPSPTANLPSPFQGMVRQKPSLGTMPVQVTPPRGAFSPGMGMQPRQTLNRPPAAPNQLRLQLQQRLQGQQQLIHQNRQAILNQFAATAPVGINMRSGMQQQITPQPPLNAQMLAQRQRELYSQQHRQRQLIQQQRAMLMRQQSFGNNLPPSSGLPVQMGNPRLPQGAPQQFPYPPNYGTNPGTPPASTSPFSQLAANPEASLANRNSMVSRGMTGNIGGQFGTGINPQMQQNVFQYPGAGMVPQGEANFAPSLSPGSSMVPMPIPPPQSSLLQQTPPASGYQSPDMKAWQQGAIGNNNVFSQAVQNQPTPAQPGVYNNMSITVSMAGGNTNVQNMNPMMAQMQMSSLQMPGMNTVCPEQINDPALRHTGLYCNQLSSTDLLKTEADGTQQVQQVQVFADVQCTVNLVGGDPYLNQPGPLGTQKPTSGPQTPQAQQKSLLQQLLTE
Nuclear receptor coactivator 3 (Homo sapiens), sequence (Q9Y6Q9 whole entry, looked up, the tested form may be a part): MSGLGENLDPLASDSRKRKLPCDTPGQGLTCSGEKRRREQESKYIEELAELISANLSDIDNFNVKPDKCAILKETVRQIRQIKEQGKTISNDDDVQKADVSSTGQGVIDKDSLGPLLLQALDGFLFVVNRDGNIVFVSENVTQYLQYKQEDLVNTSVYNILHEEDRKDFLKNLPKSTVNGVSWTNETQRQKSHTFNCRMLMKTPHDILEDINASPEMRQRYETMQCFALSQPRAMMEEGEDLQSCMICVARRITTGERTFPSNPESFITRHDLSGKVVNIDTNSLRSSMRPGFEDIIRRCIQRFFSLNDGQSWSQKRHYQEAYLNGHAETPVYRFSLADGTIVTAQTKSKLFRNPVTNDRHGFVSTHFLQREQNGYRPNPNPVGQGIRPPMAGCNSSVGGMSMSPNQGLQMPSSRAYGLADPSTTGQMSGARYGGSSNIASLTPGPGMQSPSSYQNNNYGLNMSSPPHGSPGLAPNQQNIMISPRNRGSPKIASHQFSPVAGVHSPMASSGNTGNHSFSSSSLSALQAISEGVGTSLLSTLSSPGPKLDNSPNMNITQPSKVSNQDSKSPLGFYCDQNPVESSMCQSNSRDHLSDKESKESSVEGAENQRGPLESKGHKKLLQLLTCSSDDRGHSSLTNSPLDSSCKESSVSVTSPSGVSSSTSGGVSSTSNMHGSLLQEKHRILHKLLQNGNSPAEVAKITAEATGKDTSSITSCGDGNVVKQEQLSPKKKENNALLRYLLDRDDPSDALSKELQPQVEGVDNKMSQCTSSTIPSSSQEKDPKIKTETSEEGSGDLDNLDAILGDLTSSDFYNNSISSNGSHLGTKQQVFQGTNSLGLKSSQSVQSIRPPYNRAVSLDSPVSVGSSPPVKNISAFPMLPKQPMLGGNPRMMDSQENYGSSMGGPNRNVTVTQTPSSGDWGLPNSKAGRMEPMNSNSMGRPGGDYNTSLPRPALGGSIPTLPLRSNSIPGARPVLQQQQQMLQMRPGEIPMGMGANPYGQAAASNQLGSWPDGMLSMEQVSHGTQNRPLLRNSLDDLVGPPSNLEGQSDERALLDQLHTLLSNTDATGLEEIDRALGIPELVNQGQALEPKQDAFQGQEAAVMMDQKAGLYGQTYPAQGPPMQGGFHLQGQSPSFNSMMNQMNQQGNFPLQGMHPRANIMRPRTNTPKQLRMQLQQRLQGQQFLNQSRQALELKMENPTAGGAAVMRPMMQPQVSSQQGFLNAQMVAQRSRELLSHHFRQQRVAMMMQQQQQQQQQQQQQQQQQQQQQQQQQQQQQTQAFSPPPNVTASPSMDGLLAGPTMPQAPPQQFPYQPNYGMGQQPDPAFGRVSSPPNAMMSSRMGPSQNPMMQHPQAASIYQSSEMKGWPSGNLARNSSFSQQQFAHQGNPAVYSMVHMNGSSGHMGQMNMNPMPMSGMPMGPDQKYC
Galanin receptor type 2 (Homo sapiens), sequence (O43603 whole entry, looked up): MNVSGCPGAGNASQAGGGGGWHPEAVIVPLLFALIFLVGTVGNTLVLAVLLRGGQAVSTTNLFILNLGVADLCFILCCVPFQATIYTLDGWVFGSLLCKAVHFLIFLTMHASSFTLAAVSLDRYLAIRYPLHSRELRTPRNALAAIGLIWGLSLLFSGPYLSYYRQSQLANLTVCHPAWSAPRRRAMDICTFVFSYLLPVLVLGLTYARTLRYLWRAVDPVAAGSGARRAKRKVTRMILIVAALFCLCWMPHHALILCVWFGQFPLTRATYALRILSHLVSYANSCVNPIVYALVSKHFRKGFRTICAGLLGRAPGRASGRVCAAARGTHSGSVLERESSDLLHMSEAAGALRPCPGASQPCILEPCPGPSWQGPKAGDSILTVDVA
COUP transcription factor 2 (Homo sapiens), sequence (P24468 whole entry, looked up): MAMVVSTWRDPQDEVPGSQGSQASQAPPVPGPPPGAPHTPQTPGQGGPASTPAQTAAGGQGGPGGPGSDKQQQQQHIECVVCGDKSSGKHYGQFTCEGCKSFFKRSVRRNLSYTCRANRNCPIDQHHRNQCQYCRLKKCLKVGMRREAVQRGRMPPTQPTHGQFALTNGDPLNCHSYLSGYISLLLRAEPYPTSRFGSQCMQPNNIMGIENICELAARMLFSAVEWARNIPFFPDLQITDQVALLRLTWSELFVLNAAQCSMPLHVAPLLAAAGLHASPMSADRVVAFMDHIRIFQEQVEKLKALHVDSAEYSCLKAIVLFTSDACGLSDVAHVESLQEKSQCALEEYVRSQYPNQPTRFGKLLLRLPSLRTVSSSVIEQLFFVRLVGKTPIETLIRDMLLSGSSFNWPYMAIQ

For orientation: inhibition means the change of the read-out against control, counted positive when it falls. Consider `CCOC(=O)c1c(C)nn(-c2ccc(NC(=O)/C=C/C(=O)O)cc2)c1C`, for which the inhibition in experiment [1] is 10.7%; in experiment [2], -2.88%; in experiment [3], 8.16%; in [4], 62.7% (active).

Regarding `CC(=O)OCCN1c2ccccc2Sc2cnccc21`, the inhibition in [1] is 43.4% (active); in [2] it was 26.4%; in experiment [3], -4.99%; in experiment [4] it was 23.7%.

For `COCCN(C(=O)CCl)C(C(=O)NC1CCCCC1)c1ccccc1C` (stereo unspecified), the inhibition in [1] is 52.3% (active); in experiment [2] it was 38.7% (active); in experiment [3] it was 45.5% (active); in experiment [4], 58.5% (active).

Regarding `COc1cc(/C=C/C(=O)c2ccc(F)cc2)cc(OC)c1OC`, the inhibition in [1] was 50.5% (active); in experiment [2] it was 34.7% (active); in experiment [3] it was 21.9%; in [4], 28.1%.

As for `Cc1c(/C(O)=C2\C(=O)C(=O)N(CCN(C)C)C2c2ccccc2)cnn1-c1ccccc1` (stereo unspecified), the inhibition in experiment [1] was 15.8%; in experiment [2] it was -3.19%; in [3] it was -15.3%; in [4] it was 10.1%.

On to `Cc1ccc(C2=NN(C(=O)CCl)C(c3cccs3)C2)o1` (stereo unspecified), for which the inhibition in experiment [1] is 36.8%; in experiment [2], 13.5%; in experiment [3] it was 17.2%; in experiment [4], 56.9% (active).

For the molecule `CCc1ccc(/C=C/C(=O)c2c(C)cc(C)[nH]c2=O)cc1`, the inhibition was 55.5% (active) in experiment [1], 50.1% (active) in [2], 17.5% in [3] and 40.1% in experiment [4].

With `O=C(/C=C\Nc1ccc2c(c1)OCO2)c1ccccn1`, the inhibition in experiment [1] was 22.5%; in experiment [2] it was 14.7%; in experiment [3], 29.3%; in [4] it was 62% (active).

Consider `O=C(CCn1cnc(-c2ccccc2)c1-c1ccccc1)N/N=C/c1ccccc1O`, for which the values for the inhibition in experiment [5] and in experiment [6] were 18.6% and 11.4%, respectively.

For `CCCCc1ccc(NC(=O)Nc2c(C)n(C)n(-c3ccccc3)c2=O)cc1`, the values for the inhibition in experiment [5] and in experiment [6] were -11% and 7.24%, respectively.

On to `CCOC(=O)N1CCc2c(sc(NC(=O)CN3CCOCC3)c2C(=O)Nc2ccccc2)C1`, for which the inhibition in experiment [5] is -17.7%; in [6], -5.16%.

Take `Cc1ccc(N2CC(C(=O)N3CCC(C(=O)NCCCOC(C)C)CC3)CC2=O)cc1` (stereo unspecified): the inhibition in experiment [5] is -30.7%; in experiment [6], -8.26%.

On to `O=C1Cc2c([nH]c3ccc([N+](=O)[O-])cc23)-c2ccccc2N1`, for which the inhibition in experiment [1] is 91.9% (active); in experiment [2], 88.9% (active); in [3], 23.5%; in experiment [4], 51% (active).

Consider `Cc1nc2ccccc2c2oc(C(=O)Nc3ccc(C(C)C)cc3)cc12`, for which the figures for the inhibition in [5] and in experiment [6] were -6.16% and -1.6%, respectively.

Take `CCCCCCCN(c1ccccc1)[C@@H]1C[C@H]2CCCC(=O)N3CC[C@@H](C1)[C@@H]23`: the inhibition was 6.93% in experiment [1], 30.5% (active) in experiment [2], 25% in [3] and 35% in experiment [4].

Take `Cc1cc(C)cc(NS(=O)(=O)c2ccc3[nH]c(=O)ccc3c2)c1`: the inhibition in experiment [5] is -17.7%; in experiment [6] it was -3.07%.

On to `O=C(NCc1ccccn1)c1ccc(OC2CCN(Cc3ccc(F)cc3F)CC2)cc1`, for which the values for the inhibition in experiment [5] and in experiment [6] were -0.3% and 3.5%, respectively.

Regarding `COc1ccc(COC(=O)C2=C(C)NC(=O)NC2c2ccc(F)cc2)cc1` (stereo unspecified), the inhibition in [1] is 34.1%; in [2] it was 28.1%; in experiment [3] it was 10.2%; in [4], 31.4%.

`Cc1nnnn1/C(=C\c1ccccc1)C(=O)OCC(=O)N1CC2(C)CC1CC(C)(C)C2` (stereo unspecified): the inhibition was 39% (active) in [7], 16.1% in experiment [8], 22.4% in [1] and 44% (active) in [2].

`C=C(C(=O)c1ccccc1)C(C)C(=C)C(=O)c1ccccc1`: the inhibition is 44.4% (active) in [1], 33.4% (active) in [2], 53.9% (active) in [3] and 51.8% (active) in experiment [4].

Turning to `COc1ccc(C(=O)C(CCC(CNC(C)(C)C)C(=O)c2ccc(OC)cc2)CNC(C)(C)C)cc1` (stereo unspecified), the inhibition in experiment [1] was -9.42%; in experiment [2], 4.54%; in [3], 10.4%; in experiment [4], 20.1%.

Take `COc1ccc(NS(=O)(=O)c2cc(NC(=O)CC(C)(C)C)ccc2N2CCCC2)cc1`: the inhibition in experiment [5] was -10.7%; in [6], -1.18%.

For `COc1ccc(CCC(C)NCc2cc(OC)cc(OC)c2)cc1` (stereo unspecified), the inhibition in experiment [5] is -28.3%; in experiment [6] it was -6.4%.

As for `CSc1nccc(Oc2cncc(Cl)c2)n1`, the inhibition was 8.08% in [5] and 5.07% in experiment [6].

Regarding `Cc1cc(C)c(S(=O)(=O)N2CCCC2=O)c(C)c1N(C)S(C)(=O)=O`, the inhibition in experiment [5] is 0.14%; in [6] it was -4.1%.

Consider `Cc1ccc(C)c(N2CCN(C(=O)CCCCCn3c(=S)[nH]c4ccc(N5CCOCC5)cc4c3=O)CC2)c1`, for which the inhibition in experiment [1] was 60.6% (active); in experiment [2], 73.1% (active); in experiment [3], 69.7% (active); in [4], 60.8% (active); in experiment [9], 15% (active); in [10], 90% (active).

Take `COc1ccccc1C(NC(C)=O)c1cc(Cl)c2cccnc2c1O` (stereo unspecified): the values for the inhibition in experiment [5] and in experiment [6] were 31.7% and 26.6% (active), respectively.
